Test results as given in the supplement of paper PMC4723716.
± gives the uncertainty stated by the source. In all, about 9,900 compounds were measured (“viability index relative to DMSO control”: median about 1, lowest 2% from about 0.85 on). For the sample, the lowest values were picked, then their nearest neighbours and some compounds at random.

System: Plasmodium falciparum NF54 stage V gametocytes
Test: viability index relative to DMSO control (fraction); higher = less gametocyte killing
Settings: 2.5 µM, incubation time: 72 h
Outline: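 P. falciparum NF54 stage V gametocytes (serum-free medium, 0.75% gametocytemia, 1.25% hematocrit) were exposed to compound at 2.5 µM for 72 hr at 37°C under low oxygen, then stained with MitoTracker Red CMXRos and saponin for one to two hours. Red particles of 20–70 µm2 in one field per well were counted, and the viability index is that count scaled to the plate mean of solvent-only wells.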

[1] = library set: Broad Institute DOS
[2] = library set: Broad Institute Blood Stage

SMILES | viability index [1] | viability index [2]
O=C(C1CCOCC1)N1CC(=O)N2[C@@H](CO)[C@H](c3ccc(C#CCc4ccccc4)cc3)[C@@H]2C1 | 1.084 ± 0.0042 | –
CCCNC(=O)Nc1ccc2c(c1)OC[C@H](C)N(Cc1cncnc1)C[C@@H](C)[C@H](OC)CN(C)C2=O | 0.989 ± 0.014 | –
CCCN(C)C[C@H]1Oc2cc(/C=C/c3ccccc3)ccc2S(=O)(=O)N([C@H](C)CO)C[C@H]1C | 1.05 ± 0.026 | –
O=C(C[C@@H]1CC[C@@H]2[C@H](COC[C@H](O)CN2Cc2ccc(C(F)(F)F)cc2)O1)N1CCc2ccccc2C1 | 1.078 ± 0.0039 | –
COc1ccc(S(=O)(=O)Nc2cccc3c2O[C@@H](CN(C)CC2CCCCC2)[C@H](C)CN([C@H](C)CO)C3=O)cc1 | 0.958 ± 0.094 | –
C[C@@H]1CN([C@@H](C)CO)C(=O)c2c(c3ccccc3n2C)-c2ccccc2CO[C@H]1CN(C)Cc1cccc(C(F)(F)F)c1 | 0.932 ± 0.15 | –
C[C@@H]1CN([C@@H](C)CO)C(=O)c2cc(NC(=O)C3CC3)ccc2O[C@H]1CN(C)S(=O)(=O)c1ccccc1 | 0.9821 ± 0.0066 | –
Cc1noc(C)c1NC(=O)Nc1ccc2c(c1)C(=O)N(C)[C@H]1CC[C@H](CC(=O)Nc3ccc4c(c3)CCCC4)O[C@@H]1CO2 | 1.086 ± 0.0014 | –
COc1ccc(S(=O)(=O)N(C)C[C@@H]2Oc3c(NC(=O)c4nc5ccccc5s4)cccc3C(=O)N([C@@H](C)CO)C[C@H]2C)cc1 | 0.979 ± 0.043 | –
CC(=O)NC[C@H]1[C@@H](c2ccc(C#Cc3ccccc3F)cc2)[C@@H](CO)N1C(C)=O | 1.05 ± 0.002 | –
O=C(N[C@H]1CC[C@@H](CCn2cc(-c3ccccc3F)nn2)O[C@H]1CO)c1ccc2c(c1)OCO2 | 1.1 ± 0.06 | –
CN(C)C(=O)c1cccc(-c2ccc([C@@H]3[C@H]4CN(C(=O)C5CCC5)CC(=O)N4[C@H]3CO)cc2)c1 | 0.9976 ± 0.0084 | –
CCCC(=O)N1CC[C@@]2(CC1)CN(Cc1ccc(Cl)cc1)[C@@H](CO)c1[nH]c3cc(OC)ccc3c21 | 0.795 ± 0.039 | –
C[C@@H]1CCCn2cc(nn2)COCCNC1=O | 0.994 ± 0.094 | –
COCC(=O)N1C[C@@H](C)[C@H](OC)CN(C)C(=O)c2ccc(NC(=O)Nc3cccc(F)c3)cc2OC[C@@H]1C | 1.032 ± 0.0043 | –
COc1ccc2c3c([C@@H](CO)N(C[C@]33CN(C3)C(=O)c3cccc(F)c3)C(=O)c3cccc(F)c3)n(C)c2c1 | 0.848 ± 0.02 | –
OC[C@H]1CC[C@@H]2O[C@H](CCc3ccc(C#CCc4ccccc4)cc3)[C@H](n3cc(-c4ccccc4)nn3)C[C@@H]2O1 | – | 0.781 ± 0.043
C[C@H](CO)N1C[C@H](C)[C@H](CN(C)C(=O)c2ccccc2)Oc2ncc(C#Cc3ccccc3)cc2C1=O | 0.829 ± 0.086 | –
COc1ccc2c3c([nH]c2c1)[C@@H](CO)N(C[C@]31CCN(CC1)C(=O)Nc1ccc(F)cc1F)C(C)=O | 1.07 ± 0.056 | –
COc1ccc(S(=O)(=O)Nc2ccc3c(c2)C(=O)N([C@H](C)CO)C[C@H](C)[C@@H](CN(C)S(=O)(=O)c2ccc(Cl)cc2)OCCCC[C@@H](C)O3)cc1 | 1.02 ± 0.05 | –
CCCC#Cc1ccc2c(c1)O[C@H](CN(C)Cc1ccccn1)[C@H](C)CN([C@@H](C)CO)S2(=O)=O | 0.847 ± 0.015 | –
C[C@@H]1CC(=O)NCC/C=C\C[C@H](c2ccc3c(c2)OCO3)NC1=O | 1.059 ± 0.0056 | –
O=C(Nc1cccc(F)c1)N1CCCCN2[C@H](CO)[C@@H](c3ccc(C#Cc4cccnc4)cc3)[C@H]2C1 | 0.8437 ± 0.0061 | –
Cc1noc(C)c1S(=O)(=O)N(C)C[C@@H]1Oc2c(NC(=O)c3ccc(-c4nccs4)cc3)cccc2C(=O)N([C@@H](C)CO)C[C@H]1C | 0.828 ± 0.018 | –
CC(C)NC(=O)Nc1cccc2c1O[C@H](CN(C)C(=O)Nc1ccccc1)[C@H](C)CN([C@H](C)CO)C2=O | 1.03 ± 0.09 | –

SMILES | viability index [1] | viability index [2]
CCCN(C)C[C@@H]1OCCCC[C@H](C)Oc2ccc(NC(=O)CCCN(C)C)cc2C(=O)N([C@@H](C)CO)C[C@@H]1C | 1.1 ± 0.14 | –
COc1ccc2c3c([nH]c2c1)[C@@H](CO)N(C[C@]31CN(CC2CC2)C1)C(=O)CN(C)C | 0.939 ± 0.018 | –
CN1C[C@@H](O)COC[C@H]2O[C@H](CC(=O)NC3CCCC3)CC[C@@H]21 | 1.05 ± 0.064 | –
O=C(C1CCOCC1)N1[C@H](CO)[C@@H](c2ccccc2)C12CN(Cc1cccc(Cl)c1)C2 | 1.1 ± 0.062 | –
C[C@@H]1CN([C@@H](C)CO)C(=O)c2c(c3ccccc3n2C)-c2ccccc2CO[C@@H]1CN(C)C(=O)Nc1ccccc1C(F)(F)F | 0.955 ± 0.039 | –
N#Cc1ccc(-c2ccc([C@H]3[C@@H](CO)N4C(=O)CNC[C@@H]34)cc2)cc1 | 0.965 ± 0.1 | –
COc1cccc(S(=O)(=O)N2CCCCN3[C@H](CO)[C@H](c4ccc(C#CCC(C)C)cc4)[C@@H]3C2)c1 | 1 ± 0.078 | –
OC[C@@H]1[C@H](c2ccc(-c3ccc(F)cc3)cc2)[C@H](CNC2CCCC2)N1CCC(F)(F)F | 0.837 ± 0.1 | –
C[C@@H]1CN([C@@H](C)CO)C(=O)c2cccc(NC(=O)c3ccc(-c4nccs4)cc3)c2O[C@@H]1CN(C)C(=O)Nc1cccc2ccccc12 | – | 0.784 ± 0.023
COc1ccc(S(=O)(=O)Nc2ccc3c(c2)CC(=O)N([C@@H](C)CO)C[C@H](C)[C@H](CN(C)Cc2ccc(C(=O)Nc4ccccc4N)cc2)O3)cc1 | 0.993 ± 0.024 | –
C/C=C/c1ccc([C@@H]2[C@@H]3CN(S(=O)(=O)c4ccccc4F)C[C@H]2N3)cc1 | 0.904 ± 0.016 | –
CO[C@@H]1CC[C@H]2CCN(C)C(=O)[C@H](C)CN(C)C(=O)c3cc(C#N)ccc3OC[C@@H]1O2 | 0.973 ± 0.056 | –
CC(C)NC(=O)N1Cc2cc(C(=O)NC3CCC3)nc(-c3cccc(-c4cncnc4)c3)c2[C@@H]1CCO | 1.01 ± 0.018 | –
O=C(C[C@H]1CC[C@H](NC(=O)C2CC2)[C@H](CO)O1)Nc1ccccc1 | 0.992 ± 0.033 | –
O=S(=O)(c1cccc(F)c1)N1CC[C@H]2[C@H](CO)Nc3ccc(C#Cc4ccccc4F)cc3[C@H]21 | 1.1 ± 0.012 | –
Cc1ccc(OC(=O)N(C)C[C@@H]2OCc3ccccc3-c3ccccc3C(=O)N([C@H](C)CO)C[C@@H]2C)cc1 | 0.993 ± 0.036 | –
O=C(C[C@H]1CC[C@H]2[C@@H](COC[C@@H](O)CN2S(=O)(=O)c2ccc(F)cc2)O1)NCCN1CCCCC1 | 1.01 ± 0.12 | –
CNC(=O)C[C@@H]1CC[C@@H]2[C@@H](COc3ccc(NC(=O)c4ccccc4F)cc3C(=O)N2C)O1 | 1.13 ± 0.083 | –
Cc1cccc(-c2ccc([C@@H]3[C@@H]4CN(C(=O)c5ccncc5)C[C@H]3N4)cc2)c1 | 1.09 ± 0.12 | –
C[C@H](CO)N1C[C@H](C)[C@@H](CN(C)C(=O)Nc2ccc3c(c2)OCO3)Oc2c(NC(=O)c3nc4ccccc4s3)cccc2C1=O | 1.01 ± 0.041 | –
COc1ccccc1CN1C[C@@H](C)[C@H](OC)CN(C)C(=O)c2ccc(NC(=O)Nc3ccccc3OC)cc2OC[C@H]1C | – | 0.855 ± 0.025
O=C(C[C@@H]1CC[C@@H]2[C@H](COC[C@H](O)CN2C(=O)c2cc(Cl)cc(Cl)c2)O1)N1CCc2ccccc2C1 | 1.032 ± 0.0059 | –
Cc1ccc(S(=O)(=O)Nc2ccc3c(c2)C(=O)N([C@@H](C)CO)C[C@@H](C)[C@H](CN(C)S(=O)(=O)c2cccs2)OCCCC[C@@H](C)O3)cc1 | 1.13 ± 0.086 | –
C[C@@H]1CN([C@H](C)CO)C(=O)c2cccc(NS(C)(=O)=O)c2O[C@@H]1CN(C)Cc1ccc(-c2ccccc2)cc1 | 1.02 ± 0.028 | –
OC[C@@H]1[C@H](c2ccc(-c3cccnc3)cc2)[C@H]2CN(Cc3ccccn3)CCCCN12 | 0.979 ± 0.024 | –

SMILES | viability index [1] | viability index [2]
COc1ccc(NC(=O)N(C)C[C@H]2Oc3c(NC(=O)CCCCCC(=O)Nc4ccccc4N)cccc3C(=O)N([C@@H](C)CO)C[C@H]2C)cc1 | 0.645 ± 0.046 | –
CCCC(=O)N1C[C@]2(CN(Cc3nccs3)C2)c2c([nH]c3cc(OC)ccc23)[C@@H]1CO | 1 ± 0.024 | –
COc1ccccc1-c1ccc2c(c1)[C@H]1[C@H](CCN1Cc1ccccc1F)[C@@H](CO)N2 | 1.02 ± 0.035 | –
COc1ccc(NC(=O)N2CC[C@@]3(CC2)CN([C@@H](CO)c2c3c3ccc(OC)cc3n2C)C(=O)C2CCC2)cc1 | 0.897 ± 0.041 | –
COc1cccc(C#Cc2ccc([C@H]3[C@@H](CO)N(C(=O)c4ccccn4)[C@H]3C#N)cc2)c1 | 0.8087 ± 0.0043 | –
C[C@@H]1CN([C@H](C)CO)C(=O)c2ccccc2-c2ccccc2CO[C@@H]1CN(C)C(=O)c1cc(Cl)cc(Cl)c1 | 0.8517 ± 0.003 | –
COc1ccccc1CNC(=O)C[C@@H]1C[C@@H]2c3cc(NC(=O)C4CCC4)ccc3O[C@@H]2[C@@H](CO)O1 | 1.01 ± 0.015 | –
CN1CCN(C(=O)c2cc3c(c(-c4cccc(C5=CCCC5)c4)n2)[C@@H](CCO)N([S@](=O)C(C)(C)C)C3)CC1 | 0.991 ± 0.024 | –
O=C(NC[C@H]1[C@H](c2ccccc2)[C@@H](CO)N1Cc1ccccn1)C1CCCC1 | 0.9562 ± 0.0077 | –
COCC(=O)Nc1ccc2c(c1)C(=O)N(C)C[C@@H](OC)[C@H](C)CN(CCc1ccccc1)[C@H](C)CO2 | 1.05 ± 0.042 | –
C[C@@H]1CN([C@@H](C)CO)C(=O)c2cccc(NC(=O)C3CCOCC3)c2O[C@@H]1CN(C)C(=O)Nc1cccc2ccccc12 | 0.974 ± 0.06 | –
O=C(Nc1ccccc1F)N1CCCCN2[C@H](CO)[C@@H](c3ccc(/C=C/c4ccccc4)cc3)[C@@H]2C1 | 0.961 ± 0.019 | –
C[C@@H]1CN([C@@H](C)CO)C(=O)c2c(c3ccccc3n2C)-c2ccccc2CO[C@H]1CN(C)C(=O)Nc1ccccc1C(F)(F)F | 0.805 ± 0.084 | –
COc1cccc(S(=O)(=O)N2CCCCN3[C@H](C2)[C@H](c2ccc(C#CCC(C)C)cc2)[C@@H]3CO)c1 | 0.9833 ± 0.0041 | –
O=C(N[C@H]1C=C[C@@H](CC(=O)N2CCN(c3ccccc3)CC2)O[C@H]1CO)c1ccccc1 | 1.04 ± 0.087 | –
C[C@@H]1CCCCO[C@@H](CN(C)C(=O)Nc2cccc3ccccc23)[C@H](C)CN([C@@H](C)CO)C(=O)c2cc(NC(=O)CCC(F)(F)F)ccc2O1 | 1 ± 0.061 | –
CCC(=O)N1[C@H](CO)[C@@H]2c3ccccc3N(C(=O)c3cnccn3)C[C@@H]21 | 0.908 ± 0.3 | –
COc1ccc2c3c([C@H](CO)N(C[C@]33CN(Cc4ccccc4F)C3)C(=O)Nc3ccc(F)cc3)n(C)c2c1 | 1 ± 0.091 | –
COc1ccc(-c2ccc3c(c2)[C@H]2[C@H](CCN2C(=O)c2cccc(F)c2)[C@@H](CO)N3)cc1 | 0.942 ± 0.075 | –
O=C(Nc1ccc2c(c1)[C@@H]1C[C@H](CC(=O)N3CCc4ccccc4C3)O[C@@H](CO)[C@@H]1O2)c1ccc2c(c1)OCO2 | 0.991 ± 0.038 | –
Cc1ccccc1-c1ccc2c(c1)O[C@H](CN(C)C(=O)Nc1ccc(C(F)(F)F)cc1)[C@H](C)CN([C@H](C)CO)S2(=O)=O | 0.988 ± 0.082 | –
N#Cc1cccc(-c2ccc3c(c2)[C@H]2[C@H](CCN2S(=O)(=O)c2ccc(F)cc2)[C@H](CO)N3)c1 | 1.09 ± 0.017 | –
N#C[C@H]1[C@H](c2ccc(-c3cncnc3)cc2)[C@@H](CO)N1C(=O)Cc1ccccc1 | 1.06 ± 0.1 | –
COc1ccc(NC(=O)N(C)C[C@@H]2Oc3c(NC(=O)CCCCCC(=O)Nc4ccccc4N)cccc3C(=O)N([C@@H](C)CO)C[C@@H]2C)cc1 | 0.943 ± 0.058 | –
C[C@@H]1CN([C@@H](C)CO)C(=O)c2ccccc2-c2ccccc2CO[C@H]1CN(C)C(=O)Nc1cccc(Cl)c1Cl | 0.72 ± 0.16 | –
